# From PubChem
# ABHD5-PLIN5 inh = inhibitors of human ABHD5-perilipin-5 interaction | Split G. princeps luciferase complementation, luminescence, 4 h | 360,000 tested, 0.78% active | inhibition, % at 4 µM;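 active = inhibition above the mean inhibition across every tested compound plus 3 SD, cut at about 22% in these data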;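 note: 0% = DMSO only wells and the 100% control is not disclosed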
# Target sequence (Q00G26 whole entry, looked up): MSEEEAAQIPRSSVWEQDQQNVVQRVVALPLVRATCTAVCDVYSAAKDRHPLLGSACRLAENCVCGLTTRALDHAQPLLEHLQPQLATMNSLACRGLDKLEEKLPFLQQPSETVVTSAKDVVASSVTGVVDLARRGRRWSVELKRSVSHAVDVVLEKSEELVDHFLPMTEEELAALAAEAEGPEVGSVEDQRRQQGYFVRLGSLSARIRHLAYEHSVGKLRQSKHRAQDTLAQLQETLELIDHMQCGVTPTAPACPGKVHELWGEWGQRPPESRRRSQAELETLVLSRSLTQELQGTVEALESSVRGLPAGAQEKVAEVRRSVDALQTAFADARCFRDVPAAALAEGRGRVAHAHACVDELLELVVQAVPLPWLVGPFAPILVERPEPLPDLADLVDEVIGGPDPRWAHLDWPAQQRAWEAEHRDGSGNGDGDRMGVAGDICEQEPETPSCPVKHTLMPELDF
# Target sequence (Q8WTS1 whole entry, looked up): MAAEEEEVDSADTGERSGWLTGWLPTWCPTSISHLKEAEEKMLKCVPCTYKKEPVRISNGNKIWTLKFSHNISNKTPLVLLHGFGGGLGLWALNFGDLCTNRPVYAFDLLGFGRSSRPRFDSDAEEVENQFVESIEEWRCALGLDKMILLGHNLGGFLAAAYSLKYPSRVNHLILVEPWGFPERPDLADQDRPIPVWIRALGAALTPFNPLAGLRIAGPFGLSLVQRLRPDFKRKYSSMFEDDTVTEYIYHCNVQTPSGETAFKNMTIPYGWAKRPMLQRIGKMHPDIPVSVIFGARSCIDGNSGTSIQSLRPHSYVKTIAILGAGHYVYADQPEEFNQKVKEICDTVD
# KKLEB tox = reduces viability of KKLEB cystic fibrosis airway cells. 360,000 tested, 0.36% active. AID 602141. activity change (cytotoxicity), % at 5 µM. KKLEB CF airway cells viability, ATPlite luminescence, overnight; active compounds read low; cells stimulated with P. aeruginosa culture filtrate;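 active = corrected activity change at or below -50% at 5 µM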
# CF NFkB inh = cystic fibrosis NF-kB activation inhibition; KKLEB NF-kB-GFP reporter, PAF-induced, GFP fluorescence overnight; inhibition, % at 5 µM; 360,000 tested, 0.86% active; AID 588850;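 active = at least 50% inhibition at 5 µM, scaled per plate between neutral and stimulator controls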;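 note: PAF is a Pseudomonas aeruginosa culture filtrate used as stimulus; plate controls were PAF-stimulated DMSO wells for no effect and unstimulated DMSO wells for full effect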
# Peg3 promoter = inhibitors of Peg3 promoter; HeLa PEG-Prom luciferase reporter, luminescence, overnight; inhibition, % at 20 µM; 360,000 tested, 1.7% active;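 active = inhibition of at least 50% at 20 µM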
# TRPM1 prom inh = reduces MITF-dependent TRPM1 promoter luciferase signal; SK-MEL-5 TRPM1 promoter luciferase, 24 h; inhibition, % at 12.5 µM; 330,000 tested, 0.83% active;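 active = mean inhibition across replicates of 60% or more, whatever share of single replicates reaches that level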
# HIF-2a inh = inhibitors of HIF-2a | 786-0 RCC cells HIF-2a reporter, luciferase luminescence, overnight | inhibition, % at 18.8 µM | 360,000 tested, 0.72% active;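 active = inhibition of the luminescence signal of 40% or more relative to plate controls, in a single-dose primary screen at 18.75 µM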
# The depositor's hits bear a star; ? = inconclusive; / = no result shown. A selection: hits, their analogues and other compounds. The true share with any hit is near 3%.
SMILES,ABHD5-PLIN5 inh,KKLEB tox,CF NFkB inh,Peg3 promoter,TRPM1 prom inh,HIF-2a inh
CS(=O)(=O)NNC(=O)Cn1nnc(-c2ccc(OCc3ccccc3Cl)cc2)n1,0.0,6.5,3.1,-144.1,-64.4,-220.1
CN1CCS/C1=C/C=C1\SC(=S)N(CC(=O)O)C1=O,10.1,2.5,-1.6,5.7,-9.2,-0.4
Cc1cccc(C)c1C(O)c1ncc(-c2ccccc2C(F)(F)F)[nH]1 (stereo unspecified),0.1,-8.2,1.3,9.8,/,8.1
CCOc1ccc2nc(N(CCCN(C)C)C(=O)c3ccc(S(=O)(=O)N4CCc5ccccc5C4)cc3)sc2c1,13.8,-27.7,-6.9,27.8,73.5*,12.1
COc1cc2nc(N3CCNCC3)nc(N)c2cc1OC,5.7,-10.0,-18.3,73.6*,35.6,10.1
O=C(O)c1ccccc1Nc1cccc(C(F)(F)F)c1,-3.2,-58.6*,12.0,1.5,-4.1,-12.5
Cc1nc(NC(=O)c2ccco2)sc1-c1csc(Nc2ccc(Cl)cc2Cl)n1,-15.6,-6.7,22.5,-3.2,-14.6,-41.2
COc1ccc(C2(CNC(=O)/C=C\c3ccco3)CCCC2)cc1OC,22.3*,-13.2,7.6,-9.6,-0.2,27.3
CCN(CC)S(=O)(=O)c1ccc(N2CCOCC2)c(NC(=O)c2cc(-c3ccccn3)nc3ccccc23)c1,5.0,-88.8*,96.7*,61.5*,5.4,-4.8
COC(=O)c1cccc2c1-c1ccccc1/C2=N/O,-7.0,-15.1,72.5*,12.1,-9.2,32.2
COc1cc2ccccc2cc1C(=O)Nc1sc2c(c1C(N)=O)CCN(C(C)C)C2,20.0,-23.0,29.4,100.5*,46.2,8.1
CCOC(=O)c1c(NC(=O)CN2CCCc3ccccc32)sc(C)c1CC,-6.9,5.2,2.6,4.1,16.9,-43.3
CN(C)CCCN(C(=O)c1ccc(S(=O)(=O)N2CCc3ccccc3C2)cc1)c1nc2c(F)cc(F)cc2s1,-0.2,-6.5,10.1,-33.7,35.3,13.3
COc1ccc(CN(C(=O)c2snc(C(N)=O)c2N)C(C(=O)NC2CCCC2)c2cc(OC)ccc2OC)cc1 (stereo unspecified),3.4,-1.7,9.4,10.4,0.9,12.1
N/C(=N\OC(=O)c1ccc(Cl)c([N+](=O)[O-])c1)c1ccccc1,4.7,-0.4,-10.2,75.1*,-16.3,-19.9
c1ccc(Sc2ccccn2)cc1,-0.3,6.7,3.6,7.2,/,20.4
C[C@@H]1CN([C@H](C)CO)S(=O)(=O)c2ccc(C#Cc3ccccc3F)cc2O[C@H]1CN(C)C(=O)c1ccc2c(c1)OCO2,8.3,0.8,12.5,56.5*,/,-25.4
S=C(NCCN1CCOCC1)NC1CCCC1,-4.2,3.5,-10.8,11.9,-12.1,18.2
COc1cccc2c1-c1c(O)cccc1C2=O,4.2,1.2,3.1,0.0,7.6,8.5
CCn1c(SCC(=O)NC2(C#N)CCCCC2)nc2ccccc2c1=O,-8.8,-3.7,6.5,6.6,-2.7,20.1
CCC(=O)c1ccc(OCC(O)CN(C)C2CCCCC2)cc1 (stereo unspecified),10.2,1.7,2.6,-11.3,-1.2,13.4
Cc1cc(C)c2nc(NNC(=O)c3cc(-c4cccs4)nc4ccccc34)sc2c1,5.7,-3.5,11.7,51.7*,29.2,2.0
O=c1cc(CSc2ccc(Cl)cc2)nc(-c2ccccc2)[nH]1,-6.5,1.5,-4.2,17.0,-1.7,9.5
CCOC(=O)c1ccccc1NC(=S)N1CCN(C2CCCCC2)CC1,1.5,-1.7,20.5,-9.5,8.6,-10.6
O=C(COC(=O)CCN1C(=O)/C(=C\C=C\c2ccccc2)SC1=S)Nc1cc(F)ccc1F,-3.8,-4.5,-15.5,-9.8,63.4*,83.1*
SMILES,ABHD5-PLIN5 inh,KKLEB tox,CF NFkB inh,Peg3 promoter,TRPM1 prom inh,HIF-2a inh
O=C1C(Cl)=C(NCCN2CCCCC2)C(=O)c2ccccc21,-8.2,-27.2,75.1*,98.9*,99.2*,87.3*
CCOc1ccc(NC(=O)CN(C)C(=O)C2CC(=O)N(CCc3ccc(OC)c(OC)c3)C2)cc1OCC (stereo unspecified),2.2,1.1,3.7,-6.1,2.1,-68.7
C=CC[C@H](CC(=O)N(CCO)Cc1ccccc1)C(=O)N[C@@H](COC(=O)[C@@H](CC=C)Cc1ccc(F)cc1)Cc1c[nH]c2ccccc12,7.7,7.3,7.4,60.2*,0.5,-36.9
C=CC(=O)N=c1sc2ccccc2n1-c1ccccc1,17.9,-33.3,56.8*,97.7*,50.9,-37.6
O=C(CC1C(=O)NCCN1Cc1ccc(F)c(F)c1)NCCCn1ccnc1 (stereo unspecified),3.3,7.1,-6.8,-6.6,-7.5,-16.1
CCC(Sc1nccn1C)C(=O)Nc1ccc(Cl)cn1 (stereo unspecified),-4.3,-2.6,10.0,16.9,1.0,5.2
Cc1onc(-c2ccccc2Cl)c1C(=O)NCc1ccc(F)cc1,-3.9,-13.7,16.5,9.0,-3.1,20.9
COc1ncnc2c1ncn2CCCNCC(c1ccccc1)c1ccccc1,0.6,2.4,-10.5,-0.8,/,-3.7
Clc1ccc(CSc2nc3ccncc3[nH]2)cc1,-0.9,-58.7*,-4.4,-137.1,-25.1,-126.0
O=C(Nc1cccc(S(=O)(=O)N2CCCC2)c1)[C@@H]1O[C@H](CO)[C@@H](O)[C@H]1O,6.1,5.6,4.5,-2.7,/,5.1
COC1=C(Nc2ccc(O)cc2)C(=O)c2ccccc2C1=O,-8.3,4.0,18.8,-36.0,80.1*,-99.8
CCCCCCNC(=O)c1cn(CC)c2cc(N3CCN(C)CC3)c(F)cc2c1=O,13.0,-12.1,4.4,53.8*,15.9,21.9
Cc1nc(SCC(=O)c2ccccc2)c(C#N)c(-c2ccco2)c1C(=O)NCc1ccco1,37.5*,-3.8,-8.0,4.6,8.7,14.6
Cc1ccc(C)c(CN2CCC(CNC(=O)Nc3cccc(Cl)c3C)CC2)c1,4.3,-15.2,10.0,12.8,-14.8,12.2
CCCC(=O)NC(c1ccc(OC)c(OC)c1)c1cc(Cl)c2cccnc2c1O (stereo unspecified),-5.9,-4.8,-1.5,47.7,?,6.0
Cc1cc(Br)ccc1SCC(=O)OC/C(O)=C(\C#N)c1nc2ccccc2[nH]1,3.2,-3.6,3.5,36.6,10.0,0.4
Cc1ccc(NC(=O)c2cc(N3C(=O)C=CC3=O)ccc2Cl)cc1C,4.1,3.7,21.1,79.8*,12.8,29.2
Cc1ccc(S(=O)(=O)NCC(=O)OCC(=O)N2CCN(C(=O)c3ccco3)CC2)cc1C,6.6,-7.4,-1.5,-7.1,-4.9,5.8
Cc1c(C(=O)NCC2CCCO2)oc2ccc(S(=O)(=O)N3CCCCC3)cc12 (stereo unspecified),-4.1,2.1,10.6,15.1,-2.9,4.2
c1ccc(-c2cc3nc(NCC4CC4)nc(NCC4CCCCC4)c3s2)cc1,-4.7,-83.7*,81.7*,93.2*,/,15.6
Cc1c(C(=O)Nc2ccc(F)cc2)oc2ccc(S(=O)(=O)N3CCC4(CC3)OCCO4)cc12,-11.3,9.7,-39.0,55.4*,20.3,12.1
Cc1cn([C@H]2C[C@H](O)[C@@H](/C=C/C(=O)NCc3cccc4ccccc34)O2)c(=O)[nH]c1=O,-5.7,-51.6*,81.1*,9.0,/,17.8
c1ccc(COc2ncnc3c2ncn3CCCNCC(c2ccccc2)c2ccccc2)cc1,2.0,-16.7,21.4,99.7*,/,14.5
COc1ccc(NC(=O)COC(=O)CCC2CCCCC2)cc1,6.2,-10.1,5.9,-2.5,1.6,1.5
COc1ccc2sc(-c3ccc(S(C)(=O)=O)cc3)c(C#CCO)c2c1,5.8,0.0,-12.6,-1.9,-20.6,-159.9
